DT40 TDP1 no CPT: qHTS for Inhibitors of human tyrosyl-DNA phosphodiesterase 1 (TDP1): qHTS in cells in absence of CPT. Potency, µM (highest dose often 46.2 µM), for inactives: top-dose activity change, negative = growth inhibition, actives largely listed as inhibitors. AID 686978, 2013. DT40 Tdp1-/- hTDP1 cells, no CPT, ATP luminescence, 48 h. 15% of 420,000 active; further: potency means the concentration at half of the fitted maximal effect; nearly all actives have a fitted effect of over 55% in size
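A cellular qHTS used chicken DT40 cells lacking endogenous Tdp1 but carrying stably transfected human TDP1. Compounds were applied without camptothecin, and cell growth kinetics were judged by ATP-dependent luminescence after ≥48 hr.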
IL1B secr inh: qHTS for Inhibitors of Inflammasome Signaling: IL-1-beta AlphaLISA Primary Screen; THP-1 LPS/ATP IL-1B secretion, AlphaLISA, 16 h; stronger effect = lower value; activity change, % at 57.5 µM; 4.7% of 360,000 active; AID 743279, 2014; in the data active means activity change below about -50%; inconclusive means mostly about -30% to -49%
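Secreted IL-1B measured by AlphaLISA bead assay after 16 h compound exposure of THP-1 cells; compounds (final up to 57.5 uM) added 1 h before LPS (250 ng/mL) and ATP (1.25 mM) stimulation; lower signal means less secretion.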
HT1080 IDH1KD tx: qHTS for induction of synthetic lethality in tumor cells producing 2HG: qHTS for the HT-1080-IDH1KD cell line; 2% of 360,000 active; HT-1080 IDH1 knockdown viability, ATP luminescence, 48 h; AID 686971, 2013; Potency, µM (doses to about 46.1 µM), for the others: at the top dose activity, negative = toxicity, hits mostly cytotoxic;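 further: potency means the concentration at half of the fitted maximal effect; 0% = DMSO wells and -100% = cell-free medium wells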
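Assay cells: HT-1080 with IDH1 knockdown, 750 per well, RPMI/5% FBS. Exposure: 48 h at 37 °C following 2 h pre-incubation. Read: CellTiter-Glo luminescence; fitted concentration-response, curve class assigned.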
DT40 TDP1 CPT: qHTS for Inhibitors of human tyrosyl-DNA phosphodiesterase 1 (TDP1): qHTS in cells in presence of CPT | chicken DT40 Tdp1-/-;hTDP1 cells + 20 nM CPT, ATP luminescence, 48 h | Potency, µM (doses to about 46.2 µM), for the others: at the highest dose activity change, negative = growth inhibition, most hits filed as inhibitors | 12% of 420,000 active; further: potency means the concentration at half of the fitted maximal effect; nearly all actives have a fitted effect of over 55% in size
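Chicken DT40 Tdp1-/- cells stably complemented with human TDP1 were seeded at 400 cells/well in medium containing 20 nM camptothecin, exposed to pin-transferred compounds, and grown at 37 °C for at least 48 hr. Viability was read as ATP luminescence.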
ALOX12 inh: Primary qHTS assay for inhibitors of human arachidonate 12S-lipoxygenase (ALOX12): Round 2; purified 12hLO, xylenol orange hydroperoxide absorbance; 1.1% of 580,000 active; Potency, µM (doses to about 108 µM), for the others: at the top dose activity change, negative = inhibition, hits mostly inhibitors; Polyunsaturated fatty acid lipoxygenase ALOX12 (Homo sapiens), P18054; AID 1671190, 2021; further: potency means the concentration at half of the fitted maximal effect
Target sequence (P18054 whole entry, looked up): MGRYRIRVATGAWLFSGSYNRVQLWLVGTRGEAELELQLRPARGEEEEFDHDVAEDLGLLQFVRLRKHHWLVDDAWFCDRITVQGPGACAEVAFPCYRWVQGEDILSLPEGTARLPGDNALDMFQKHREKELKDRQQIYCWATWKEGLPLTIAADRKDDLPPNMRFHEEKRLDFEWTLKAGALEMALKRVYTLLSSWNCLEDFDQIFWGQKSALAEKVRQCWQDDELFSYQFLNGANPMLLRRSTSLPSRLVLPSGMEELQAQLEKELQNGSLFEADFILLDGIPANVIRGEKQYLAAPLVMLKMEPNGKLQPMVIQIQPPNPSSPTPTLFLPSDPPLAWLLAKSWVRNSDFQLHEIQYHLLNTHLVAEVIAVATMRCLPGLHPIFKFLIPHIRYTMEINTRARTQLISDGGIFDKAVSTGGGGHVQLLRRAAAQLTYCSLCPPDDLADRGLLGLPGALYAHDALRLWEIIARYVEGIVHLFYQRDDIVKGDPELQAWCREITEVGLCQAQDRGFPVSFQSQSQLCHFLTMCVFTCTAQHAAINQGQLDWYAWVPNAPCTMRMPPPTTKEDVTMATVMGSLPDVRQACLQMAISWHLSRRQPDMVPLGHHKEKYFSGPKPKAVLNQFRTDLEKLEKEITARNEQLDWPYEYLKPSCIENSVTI
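Purified human 12hLO (150 nM final) in 25 mM Hepes, 0.01% Triton X-100, pH 7.0 was preincubated 15 min at room temperature with compound. Then 40 uM arachidonic acid was added, 30 min. Hydroperoxide was read by Fe-XO absorbance ratio 573/405 nm.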
HT1080NT lethal: qHTS for induction of synthetic lethality in tumor cells producing 2HG: qHTS for the HT-1080-NT fibrosarcoma cell line; HT-1080-NT fibrosarcoma viability, CellTiter-Glo ATP luminescence, 48 h; Potency, µM (doses to about 46.1 µM), inactives show top-dose activity, negative = less viability, hits mostly cytotoxic; 1.6% of 360,000 active;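 further: NT is the 2HG producing partner of a matched IDH1 knockdown line; potency means the concentration at half of the fitted maximal effect; 0% = DMSO-treated cells and -100% = media-only wells without cells; nearly all actives have a fitted effect of over 55% in size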
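Toxicity toward the 2HG-producing NT line was scored as %Activity, normalised to DMSO and no-cell wells, from CellTiter-Glo luminescence after 48 hours' treatment.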
Numbers without * were called inactive; i = inactive; ? = inconclusive; . = not tested or not shown; [ ] = another dose, or the depositor's remark. The full list was thinned out, with hits kept by preference. Unless noted, the call rests on the fitted dose curve; in most records, active means well fitted curve in the direction sought with a large enough effect; inconclusive means small, poorly fitted or top-dose-only effect, or another doubt; inactive means no such curve, though single readings can be large; an effect the other way counts as inactive or inconclusive. Unless noted, on the % scale 0 is the no-effect control and ±100 the full control effect.

SMILES	DT40 TDP1 no CPT	IL1B secr inh	HT1080 IDH1KD tx	DT40 TDP1 CPT	ALOX12 inh	HT1080NT lethal
CCCCNC(=O)Nc1nc2ccccc2s1	?	-78*	19%	?	-11%	1%
CCOC(=O)N1C(=O)[C@@](CC)(c2ccccc2)N1C(=O)OCC	13µM*	.	2%	8.2µM*	i	-6%
CC(C)CCN(C(=O)Cc1ccc(Cl)c(Cl)c1)c1c(N)n(Cc2ccccc2)c(=O)[nH]c1=O	26µM*	?	-10%	?	-9%	?
Cc1cc(NCc2ccc(Cl)cc2)n2cnnc2n1	8.2µM*	.	.	21µM*	-8%	.
O=C(NCCCO)c1nc2ccccc2s1	3%	53	3%	-18%	36%	6%
CC(=O)c1ccc(S(=O)(=O)N2CCN(c3nc(-c4cccnc4)nc4ccccc34)CC2)cc1	?	-13	-4%	21µM*	99%	4%
COc1ccccc1CNC(=O)c1cnn2c(C)c(Cc3ccc(F)cc3)c(C)nc12	6.5µM*	.	.	5.8µM*	-20%	.
Nc1nccnc1C(=O)NCC#Cc1ccccc1	.	.	.	.	39%	.
CCC(C)Nc1nc(-c2ccccn2)nc2ccccc12 (stereo not drawn)	3.7µM*	-20	?	4.1µM*	19%	?
CC(=O)c1cccc(NC(=O)CSc2nc(N3CCCCC3)nc(N3CCCCC3)n2)c1	26µM*	19	27%	-1%	-7%	-4%
O=C(OCc1cn([C@H]2CN(CC3CCCCC3)[C@@H](c3ccc(Cl)cc3)C[C@@H]2O)nn1)c1ccccc1	16µM*	-5	?	?	0%	?
Cc1ccc(N2CC(C)Cn3c2nc2c3c(=O)n(CC(=O)OCc3ccccc3)c(=O)n2C)cc1C (stereo not drawn)	18µM*	10	-3%	11µM*	-16%	0%
Cc1cccn2c(=O)c3cc(C(=O)N4c5ccccc5CC4C)n(C)c3nc12 (stereo not drawn)	16µM*	58	8%	18µM*	-5%	16%
CC(C)Oc1ccc(CNC(=O)Cn2c(=O)nc3n2C(=O)N(c2ccccc2)C3)cc1	.	.	.	.	38%	.
COc1ccc(OC)c(NC(=O)CC2SC(=N)N(c3ccccc3)C2=O)c1 (stereo not drawn)	-7%	-7	2%	1%	0%	0%
COc1ccc(COC[B-](F)(F)F)cc1	-17%	-53*	1%	3%	11%	-4%
CN(Cc1ccccc1)S(=O)(=O)c1cn(C)c(=O)n(C)c1=O	.	.	.	.	6%	.
Cc1ccc(C(=O)N(Cc2cccs2)c2ccccn2)cc1	.	.	.	.	-12%	.
CCCC(C)NC(=O)c1ccc(OCc2ccc(Cl)cc2)c(OC)c1 (stereo not drawn)	8.2µM*	-9	-24%	?	-15%	-1%
Cc1cccc(OCCOC(=O)c2ccc3nccnc3c2)c1	.	.	.	.	21%	.
CCN1CCN(CC(O)COc2cccc(OC)c2)CC1 (stereo not drawn)	5%	20	13%	6%	?	16%
CC(C)[C@@H]1CC2=C(C(=O)OC(C)(C)O2)[C@H](CCc2ccccc2)O1	?	17	16µM*	?	-18%	-15%
CCOc1c(Br)cc(C(=O)Nc2ncccc2C)cc1OC	.	.	.	.	12%	.
CSCC[C@H](NC(=O)c1ccc(Cl)c([N+](=O)[O-])c1)c1nc2ccccc2[nH]1	?	-102*	?	?	?	?
Cc1ccn2c(NC3CCCC3)c(-c3ccncc3)nc2c1	?	-11	6%	?	-8%	9%
SMILES	DT40 TDP1 no CPT	IL1B secr inh	HT1080 IDH1KD tx	DT40 TDP1 CPT	ALOX12 inh	HT1080NT lethal
O=C(/C=C/c1cccs1)OC(C(=O)c1c[nH]c2ccccc12)c1ccccc1 (stereo not drawn)	.	.	.	.	-5%	.
O=C1/C(=C\c2ccco2)CCC/C1=C\c1ccco1	?	-64*	-5%	16µM*	25µM*	9%
O=C(c1nn2c(C(F)(F)F)cc(-c3ccco3)nc2c1Br)N1CCCCCC1	.	.	.	.	-30%	.
CCN(CC)C(=O)COc1ccc(/C=N/NC(=O)c2cc(-c3ccccc3OC)nc3ccccc23)cc1OC	?	.	-4%	?	-28%	1%
Cc1cc(NC(=O)c2cccc(S(=O)(=O)N3CCCCCC3)c2)n(-c2ccccn2)n1	21µM*	-18	2%	?	-18%	3%
COc1ccc(S(=O)(=O)Nc2ccccc2OC)cc1NC(=O)Cc1cccs1	21µM*	0	-2%	?	-4%	0%
Cc1ccc(-c2cc(C(=O)NCCCN3CCOCC3)c3ccc(Cl)c(C)c3n2)cc1	?	-64*	1%	?	-28%	-2%
COCCNC(=O)C[C@@H]1O[C@H](CNC(=O)Nc2cccc(F)c2)[C@@H](O)[C@H]1O	.	.	.	.	82%[176 µM]	.
CCOc1ccc(CCNc2nc3c(-c4ccc(C)cc4)nnn3c3ccccc23)cc1OCC	?	.	.	0%	-25%	.
COc1ccc(CN(C(=O)c2cc(=O)c3ccc(C)cc3o2)C2CCS(=O)(=O)C2)cc1 (stereo not drawn)	.	.	.	.	12%	.
c1ccc2c3c([nH]c2c1)-c1[nH]ncc1CC3	?	-28	-29%	16µM*	-19%	?
CCN(CC)c1nc2ccccc2nc1C(=O)Nc1c(C)cccc1C	.	.	.	.	16%	.
COCCNC(=O)/C(C#N)=C/C(C)=C/c1ccccc1	-21%	-83*	-11%	-22%	9%	?
Cc1cccc(C(=O)Nc2c(NC3CCCCC3)c3ccccc3oc2=O)c1	.	.	.	.	-28%	.
COC(=O)Oc1ccc(/C=C/C(=O)OC(C)C)cc1OC(=O)OC	9.2µM*	5	1%	?	-1%	-13%
COc1ccc([C@H]2CC(=O)C=C(c3ccc4cc[nH]c4c3)C2)cc1	23µM*	-7	-3%	26µM*	-9%	2%
CCCC(=O)Nc1nc2ccc(OC)cc2s1	?	11	0%	15µM*	-1%	3%

Bioassay records (PubChem BioAssay)
